The source of these data is PubChem BioAssay AID1346428 (National Center for Advancing Translational Sciences (NCATS), 2018).

Out of some 48,000 compounds screened, about 1,200 (2.5%) were called active. Inconclusive results (about 2%) are left out. The sample as a whole holds a higher share of actives than the screen did. Unmarked numbers belong to inactive results.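 How the source made its calls: active means activation of at least 60% and not above a set upper limit (about 1 call in 100 departs from these limits); inconclusive means activation of 40% to 60%, or above that upper limit; inactive means activation under 40%.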

For this assay, the target named is Probable G-protein coupled receptor 32 (Homo sapiens) (UniProt O75388). The assay is described as follows: qHTS for Agonists of Human Resolvin D1 Receptor DRV1. The conditions noted are these: CHO-K1 GPR32 beta-arrestin PathHunter luminescence, 90 min; at 76.9 µM; active compounds read high; zero percent set by DMSO-only wells. From the text: Endogenous resolution of inflammation is known to be transduced through various GPCRs and their natural mediators of lipid nature. Resolvin D1 (RvD1) is one of the active players in resolution of acute inflammation through regulation of anti-inflammatory pathways; it is known to enhance phagocytosis of human macrophages, limits neutrophils infiltration, etc. […] The search for GPR32-activating small molecules with anti-inflammatory effects similar to its natural omega-3 derivative ligand in order to use them as research tools for further studies of inflammation and its resolution was the goal of this screening project. For primary screening assay, we used CHO-K1 GPR32 beta-arrestin cell line (DiscoveRx, #93-0321C2A) and the PathHunter(R) beta-Arrestin Assay (DiscoveRx) which measures recruitment of beta-arrestin to the GPR32 and generates chemiluminescent signal. These engineered cells stably transfected with GPR32 co-express GPR32-fused small 42-amino acid fragment of beta-Gal called ProLinktrade mark, and […] -tagged beta-Arrestin fusion protein. When GPR32 is activated by a ligand, it stimulates binding of beta -Arrestin to ProLink-tagged GPR32, and two parts of beta-Gal complement forming a functional enzyme. Upon substrate (PathHunter(R) Detection reagent) addition, beta-Gal hydrolyzes it and generates a chemiluminescent signal.
Chain of Probable G-protein coupled receptor 32 (Homo sapiens) (O75388 whole entry, looked up): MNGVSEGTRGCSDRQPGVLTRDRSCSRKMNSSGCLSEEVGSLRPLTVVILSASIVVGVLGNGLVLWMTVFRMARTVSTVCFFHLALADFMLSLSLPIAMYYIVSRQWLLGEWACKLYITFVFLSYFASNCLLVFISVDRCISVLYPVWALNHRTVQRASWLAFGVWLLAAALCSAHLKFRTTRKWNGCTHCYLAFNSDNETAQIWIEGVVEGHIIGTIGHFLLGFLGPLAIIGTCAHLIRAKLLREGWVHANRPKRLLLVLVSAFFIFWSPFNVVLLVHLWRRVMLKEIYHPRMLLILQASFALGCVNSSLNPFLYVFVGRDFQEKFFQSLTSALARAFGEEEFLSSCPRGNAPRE
The cells were thawed and plated in thawing media containing F-12 HAM (Invitrogen, #11765-054), 10% FBS (Invitrogen, #10082), 1x Glutamine, and 1x Pen/Strep onto the 175-mm flask for 24 hours. Then, thawing media was replaced with Growth media which contains 800microg/mL Geneticin (Invitrogen, #10131) and 300microg/mL Hygromycin B (Invitrogen, #10687) in addition to described above. For the assay, the cells were harvested at ~80% confluent stage with Cell Dissociation buffer (Gibco, #13151), and seeded at 2,500 cells/ 3microL/well in assay media (PathHunter(R) Cell Plating Reagent, DiscoverX, #93-0563R1B) using MultiDrop Combi dispenser (Thermo Scientific, Logan, UT) onto white solid bottom tissue culture-treated 1536-well plates (Greiner # 789173-F) and allowed to attach overnight at 37 degrees C, 95% humidity, 5% CO2, . Next, 23nL/well of compound solutions in DMSO were added with a Pin Tool (Kalypsis, San Diego, CA) to the assay plates. As the basal control (EC0), 23 nL/well of DMSO was used on each plate. The cells were incubated in the presence of compounds or DMSO for 90 minutes at 37 degrees C, 5% CO2. Subsequently, 1.5microL/well of PathHunter(R) Detection Reagent prepared per the manufacturer's instructions was added to the assay plates with BioRAPTR FRDtrade mark dispenser (Beckman Coulter, San Francisco, CA) and incubated for 1 hour at ambient temperature prior to the measurement of the luminescent signal on ViewLux(R) uHTS Microplate Imager (Perkin Elmer, Waltham, MA).
As to `O=C(NCCc1ccccc1)c1ccc2c(c1)N(Cc1ccccc1)C(=O)c1ccccc1S2(=O)=O`, the activation was 92.4% (active).
Regarding `Cn1c(=O)c2c(SCC(=O)NCC3CCCO3)nc(-c3ccccc3F)nc2n(C)c1=O` (stereo not given), the activation was -4.7%.
The value for `Cc1nc2ccc(S(=O)(=O)NC(C(=O)NCc3ccccc3Cl)C(C)C)cc2s1` (stereo not given) was 7.27%.
Turning to `COc1cccc(CNC(=O)Cc2csc3nc(-c4ccccc4)cn23)c1`, the activation is -4.88%.
As for `O=C(Nc1nnc(C2CC(=O)N(c3ccc(Cl)cc3)C2)s1)c1ccco1` (stereo not given), the figure is -14.5%.
As to `CCC(C)c1ccc2oc(-c3ccc(NC(=O)c4cc5ccccc5o4)cc3)nc2c1` (stereo not given), the activation was -0.177%.
With `Cc1ccc(C(=O)Nc2ccc(OCc3cc(=O)n4c(C)csc4n3)cc2)cc1`, the activation was 3.91%.
Turning to `Cc1oc2ccc(O)c(CN3CCC(C)CC3)c2c1C(=O)Nc1ccccc1`, the activation is 17.2%.
`COc1ccc(Cl)cc1N(C)C(=O)c1cc2c(=O)oc3ccc(C)cc3c2s1`: the activation was 29.1%.
Consider `OCc1cnc(SCc2ccc(F)cc2)n1Cc1ccc(F)cc1`, for which the activation is 109% (active).
In the case of `CCOC(=O)c1ccc(NC(=O)c2nc(SCc3ccc(F)cc3)ncc2Cl)cc1`, the activation was -27.7%.
As for `COc1ccc(CCC(=O)NCc2ccc3c(c2)CCN3C(=O)c2ccc(F)cc2)cc1`, the activation was -17.6%.
Regarding `O=S(=O)(Nc1ccc2nc(-c3cccc(Cl)c3)oc2c1)c1ccccc1`, the activation was 93.4% (active).
For the compound `COc1cccc(NC(=O)Nc2ccc3c(c2)N(C)C(=O)c2ccccc2S3)c1`, the activation was 4.16%.
The value for `CCN(C(=O)Cn1c(=O)nc(-c2ccccc2)c2cc(Cl)ccc21)c1cccc(C)c1` was -7.41%; that for `CN(Cc1ccco1)S(=O)(=O)c1nnc(NC(=O)c2ccccc2)s1` was 18.1%.
As for `COC(=O)c1ccc2c(c1)N(CC(=O)Nc1ccc(C)c(C)c1)C(=O)c1ccccc1S2`, the activation is -13.7%.
Consider `CCn1cc(C(=O)NCc2ccccc2)c(=O)c2cc(S(=O)(=O)N3CCCCC3)ccc21`, for which the activation is 0.542%.
For the compound `Cc1ccc(C)c(S(=O)(=O)n2nc(C)c(S(=O)(=O)N3CCC(C)CC3)c2C)c1`, the activation was -11.2%.
Regarding `Cn1c(C(=O)Nc2cccc(C(F)(F)F)c2)cc2c(=O)n3ccccc3nc21`, the activation is 4.29%.
For `O=C(c1cnn(-c2ccc(F)cc2)c1-n1cccc1)N1CCN(c2ccc(F)cc2)CC1`, the activation was 19%.
For `COc1ccc(-n2ccnc(NCCc3ccc(Cl)cc3)c2=O)cc1OC`, the activation is 105% (active).
On to `COc1ccc(OC)c(NC(=O)CSc2nc3ccccc3nc2N2CCCCC2)c1`, for which the activation was -20.5%.
As to `CCCCNC(=O)c1cc(-c2ccc(Cl)c(Cl)c2)on1`, the activation is 8.61%.
Turning to `O=C(CC1Oc2ccc(Cl)cc2NC1=O)NCc1ccccc1` (stereo not given), the activation is -14.9%.
As to `COc1cccc(C(=O)NC2(C(F)(F)F)C(=O)Nc3c2c(=O)[nH]c(=O)n3-c2ccc(C)cc2)c1` (stereo not given), the activation was -5.74%.
For `COc1cc(OC)cc(C(=O)Nc2ccc3nc(Nc4cccc(C(F)(F)F)c4)cc(C)c3c2)c1`, the activation was -9.34%.
Consider `CCOC(=O)c1ccc(NC(=O)C2CCN(S(=O)(=O)c3ccc4c(c3)CCCC(=O)N4)CC2)cc1`, for which the activation was 68.9% (active).
As to `O=C(c1ccc2c(c1)N(Cc1ccccc1)C(=O)c1ccccc1S2(=O)=O)N1CCC(Cc2ccccc2)CC1`, the activation is -8.72%.
As for `CCOC(=O)c1ccc(N2C(=O)c3n[nH]c(C)c3C2c2ccc(O)c(OC)c2)cc1` (stereo not given), the figure is 21.2%.
Consider `CCn1cc(C(=O)N2CCN(c3cc(Cl)ccc3C)CC2)c(=O)c2cc(S(=O)(=O)N3CCCC3)ccc21`, for which the activation was -4.63%.
Turning to `COc1ccc(NC(=O)CCc2nnc3n(CC(C)C)c(=O)c4ccccc4n23)cc1OC`, the activation is 10.7%.
The value for `COc1cc(OC)cc(C(=O)Nc2c(C(=O)Nc3ccc(F)cc3)oc3ccccc23)c1` was 1.9%; that for `O=C(Nc1nnc(S(=O)(=O)N2CCCCCC2)s1)c1cccc(Br)c1` was 115% (active); that for `O=C(NCCc1csc(-c2ccc(C(F)(F)F)cc2)n1)C(=O)Nc1ccc(F)c(Cl)c1` was -7.23%.
Regarding `Cc1ccc(N(CC(=O)Nc2cc(C)cc(C)c2)S(=O)(=O)c2cccc3nonc23)cc1`, the activation is -3.71%.
The value for `COc1ccc(Cl)cc1NC(=O)NCC1CCN(Cc2ccccc2F)CC1` was -10.4%; that for `CCOc1cc(C2c3c(-c4ccc(Br)cc4)n[nH]c3C(=O)N2c2ccc(Cl)cc2)ccc1O` (stereo not given) was 85.1% (active).
With `COc1ccc(NC(=O)Cn2c(=O)n(Cc3ccc(C(=O)NCc4ccccc4Cl)cc3)c(=O)c3ccccc32)cc1`, the activation was -4.2%.
As to `O=C(CCS(=O)(=O)c1ccc2c(c1)NC(=O)CO2)Nc1cccc(C(F)(F)F)c1`, the activation was 13.3%.
With `CC(Nc1ccc(-c2nc(-c3ccco3)no2)cc1[N+](=O)[O-])c1ccccc1` (stereo not given), the activation was -14.5%.
The value for `CC1=C(c2ccc(Cl)cc2)S(=O)(=O)N=C1N1CCN(c2cc(C)ccc2C)CC1` was -14.2%; that for `Cc1ccc(NC(=O)CSc2nc3c([nH]c4ccccc43)c(=O)n2-c2ccccc2)cc1Cl` was -26.8%; that for `COc1ccc(NC(=O)CSc2nc3ccccc3[nH]2)cc1` was -10%.
The value for `O=C1N(Cc2ccccc2)c2ccc(Cl)cc2C1(O)c1c[nH]c2ccccc12` (stereo not given) was 116% (active).
As to `CCCCN(C)CCCNC(=O)CN1N=C(c2ccc(OC)cc2)CCC1=O`, the activation was 11.3%.
In the case of `COCCCNC(=O)C1CCC(CNS(=O)(=O)c2ccc(OC)cc2)CC1` (stereo not given), the activation is -7.55%.
On to `COc1cc(CNCCSc2nnnn2C)ccc1OCc1c(F)cccc1Cl`, for which the activation is 14.1%.
On to `Cc1ccc(C(=O)Nc2ccccc2F)cc1S(=O)(=O)N1CCOCC1`, for which the activation is 2.32%.
`CCOc1ccccc1NC(=O)Cn1c(=O)n(Cc2ccccc2)c(=O)c2c(C)c(C(=O)N(C)C)sc21`: the activation was -24.5%.
For `CCOc1ccc(NC(=O)c2c(NC(=O)Cc3ccccc3)sc3c2CCC(C)C3)cc1` (stereo not given), the activation is -11.2%.
For `CCC(=O)N1CCc2cc(S(=O)(=O)NC(C(=O)NCCc3ccc(C)cc3)C(C)C)ccc21` (stereo not given), the activation is -8.05%.
For the compound `CCN(CC)CCNC(=O)c1cc2c(=O)oc3ccc(C)cc3c2s1`, the activation is 67.3% (active).
The value for `CSc1ccc(CCNC(=O)c2ccc3c(c2)nc2n3CCOC2)cc1` was -8.85%; that for `COc1ccc(NC(=O)Cn2c(=O)cc(C)c3c(C)nn(-c4cccc(Cl)c4C)c32)cc1OC` was -11.5%; that for `CC1CCCCN1Cc1c(O)ccc2c(=O)c(-c3cccc(Cl)c3)c(C(F)(F)F)oc12` (stereo not given) was -11.7%.
Consider `COc1cccc(N=C2SC(C(=O)Nc3cccc(Cl)c3)CC(=O)N2C)c1` (stereo not given), for which the activation was 68.2% (active).
On to `O=C(CSc1n[nH]c(-c2ccccc2)n1)N1CCCCC1`, for which the activation is 7.63%.
Turning to `COc1ccc(CCC(=O)NCCc2csc(-c3ccc(Cl)cc3)n2)cc1`, the activation was 65.3% (active).
For the compound `Cc1[nH]c2ccccc2c1C(c1ccccc1)c1cccs1` (stereo not given), the activation was 73.6% (active).
On to `COc1ccc(-c2noc(CCC(=O)N(C)c3ccccc3C)n2)cc1`, for which the activation was 107% (active).
The value for `O=C(Nc1nnc(S(=O)(=O)N2CCCc3ccccc32)s1)c1cccc(F)c1` was 45.3%; that for `Cc1ccc(C)c(N2CCN(C(=O)Cn3nc(C)c4sc5ccccc5c4c3=O)CC2)c1` was -8.71%.
Consider `O=C(O)CCCc1ccccc1`, for which the activation was 6.7%.
As for `CCOc1ccc(NC(=O)c2cnn(-c3ccccc3)c2-n2cccc2)cc1`, the figure is -6.74%; as for `CCOCCCNC(=O)c1cn(CC)c2ccc(S(=O)(=O)N3CCc4ccccc4C3)cc2c1=O`, 3.07%; as for `Cc1ccc(C)c(Oc2c(C(F)(F)F)oc3c(CN4CCN(C)CC4)c(O)ccc3c2=O)c1`, -14.3%.
Turning to `Cc1ccccc1OCc1ccc(-c2nc(C#N)c(N3CCCCC3)o2)o1`, the activation is -28.2%.
Turning to `Cc1ccc(Cl)cc1N1CCN(S(=O)(=O)c2cc3[nH]c(=O)c(=O)[nH]c3cc2C)CC1`, the activation was 97% (active).
For `COc1cccc(-c2nnc3n(CCc4ccccc4)c(=O)c4ccccc4n23)c1O`, the activation is 77.1% (active).
On to `CCNC(=O)CC1C(=O)N(c2ccc(F)cc2)C(=O)N1Cc1ccc(C)cc1` (stereo not given), for which the activation is 0.37%.
Turning to `Cc1ccc(/C=C(\C#N)C(=O)Nc2cc(C)ccc2C)cc1`, the activation was 98.1% (active).
Consider `CN1CC[C@H](c2c(O)cc(O)c3c(=O)cc(-c4ccccc4Cl)oc23)[C@H](O)C1`, for which the activation was -16.5%.
The value for `O=C(CSc1ncc(-c2ccccc2)[nH]1)Nc1ccc(F)cc1F` was -23.6%.
Consider `CCOC(=O)c1c(NC(=O)COc2cc(C)ccc2C(C)C)sc(C)c1C`, for which the activation is -11%.
As for `CSc1ccccc1-c1nnc(NC(=O)c2ccc3c(c2)OCCO3)o1`, the figure is -21.8%; as for `COc1ccc(OC)c(NC(=O)C2CCCN(S(=O)(=O)c3ccc4c(c3)CCCC(=O)N4)C2)c1` (stereo not given), -4.17%.
On to `COc1ccc(CNC(=O)Cc2coc3ccc(C(C)C)cc23)cc1`, for which the activation was -15.8%.
`Cc1cccc(CNS(=O)(=O)c2ccc(-c3cnc(C4CC4)o3)cc2)c1`: the activation was -14.5%.
Regarding `CCOC(=O)c1ccc(CN(Cc2ccccc2)S(=O)(=O)c2ccc(Cl)cc2)cc1`, the activation was -16.7%.
As to `Cc1cc(Nc2cccc(C(F)(F)F)c2)nc2ccc(NC(=O)c3ccc(=O)[nH]c3)cc12`, the activation was 112% (active).
Take `Cc1cccc(N2CCN(C(=O)c3cnc(N4CCCC4)nc3C)CC2)c1C`: the activation was 36.6%.
For `O=C(CSc1oc(-c2ccccc2)nc1S(=O)(=O)c1ccc(Br)cc1)NC1CCCCC1`, the activation is -14.8%.
As for `Cn1nnnc1SCCNCc1ccc(Cl)c(Cl)c1`, the activation is -5.94%.
As for `Cc1cc2nc(NC(=O)c3ccc(S(=O)(=O)N4CCOCC4)cc3)sc2cc1C`, the activation was -4.68%.
